This note sets out measurements from PubChem BioAssay (NCATS).

Values without a mark were called inactive. Records with an inconclusive call do not appear. Calls of active or inactive are those of the source. Unless noted, the call rests on the fitted dose curve; in most records, active means well fitted curve in either direction with a large enough effect (not every such curve was filed as active); inconclusive means small, poorly fitted or top-dose-only effect, or another doubt; inactive means flat fitted curve, though single readings scatter. Bounds are passed on as bounds.

The target of experiment [1] is Lysosomal acid glucosylceramidase (Homo sapiens) (UniProt P04062). Nature of the experiment: Glucocerebrosidase-p2 (AID 348; in the data active means potency below about 10 µM; further: potency means the concentration at half of the fitted maximal effect). Conditions: purified GBA, blue fluorogenic substrate, 40 min. Summed up: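 Normal human glucocerebrosidase (0.2 nM) with blue fluorogenic substrate (80 uM final) in citrate/phosphate pH 5.9 with 10mM sodium taurocholate, 0.01% tween-20; 40 min RT, NaOH/glycine stop; fluorescence Ex 365/Em 440; AC50 from a titration from 0.6 nM upwards.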
Chain of Lysosomal acid glucosylceramidase (Homo sapiens) (P04062 whole entry, looked up): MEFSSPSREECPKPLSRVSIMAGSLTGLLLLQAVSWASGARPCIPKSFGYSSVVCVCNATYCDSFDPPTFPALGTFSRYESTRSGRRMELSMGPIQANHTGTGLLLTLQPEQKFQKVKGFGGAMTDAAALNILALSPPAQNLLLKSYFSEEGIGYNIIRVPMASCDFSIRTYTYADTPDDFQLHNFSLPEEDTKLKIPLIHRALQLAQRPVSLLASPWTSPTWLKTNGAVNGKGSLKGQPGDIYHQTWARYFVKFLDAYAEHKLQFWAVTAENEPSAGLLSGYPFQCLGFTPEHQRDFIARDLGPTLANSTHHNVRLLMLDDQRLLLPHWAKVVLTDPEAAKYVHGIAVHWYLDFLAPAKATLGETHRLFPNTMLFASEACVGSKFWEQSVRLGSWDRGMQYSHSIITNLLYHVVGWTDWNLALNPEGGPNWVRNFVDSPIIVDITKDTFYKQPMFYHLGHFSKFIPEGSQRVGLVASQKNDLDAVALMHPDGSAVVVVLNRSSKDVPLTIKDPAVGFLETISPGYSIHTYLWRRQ

Experiment [2] is described as follows: AP1 Signaling Pathway (AID 357).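 Further: ME-180 reporter cells stimulated with EGF at its EC50 level; on the % scale 0 is the no-effect control and ±100 the full control effect.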 As to conditions: ME-180 AP-1-bla reporter, EGF-induced, beta-lactamase ratio, 5 h; at 7.69 µM (top of the series) unless noted. Summed up:
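In this screen, ME-180 cells in Opti-MEM with 0.5% dialyzed FBS received EC50 EGF and compound titrations for 5 h. AP-1 reporter beta-lactamase was detected via CCF4 ratio, giving AC50 for positive and negative modulators.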

The target of experiment [3] is Cytochrome P450 1A2 (Homo sapiens) (UniProt P05177). Nature of the experiment: p450-cyp1a2 (AID 410; calls by dose curve; further: potency means the concentration at half of the fitted maximal effect;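 on activity change, negative = inhibition: -100% = full effect of reference inhibitor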). Conditions: recombinant CYP1A2, luciferin-ME demethylation, luminescence; series mostly up to 11.4 µM. Summed up:
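Luminescent demethylation readout: Luciferin-ME (100uM, equal to Km) turned over by 20nM CYP1A2 for 60 min at room temperature after NADPH regeneration addition, following 10 min compound preincubation. Normalization used 57 uM furafylline as full inhibition.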

Experiment [4] can be described thus: NFAT Signaling Pathway (AID 444).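 Further: carbachol stimulus at about its EC50 of 1 µM final; on the % scale 0 is the no-effect control and ±100 the full control effect.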 As to conditions: Jurkat NFAT-bla M1, carbachol, beta-lactamase ratio, 5 h; at 7.69 µM (top of the series) unless noted. Summed up:
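Read-out: CCF4 FRET ratio (460 nm/530 nm) after 1 h RT dye loading, used for %activity and AC50 from titration series. Cells: Jurkat NFAT-β-lactamase/M1 line, treated with compound plus 1 uM carbachol for 5 h, 37 °C.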

Experiment [5] can be described thus: Stat Signaling Pathway (AID 446).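 Further: ME-180 cervical cancer cells given 40 pM IL-6 alongside compound; SIE-controlled beta-lactamase reporter measured as 460/530 nm FRET emission ratio; on the % scale 0 is the no-effect control and ±100 the full control effect.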 Conditions: ME-180 SIE beta-lactamase reporter, IL-6 stimulated, 5 h; at 7.69 µM (top of the series) unless noted. Summed up: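 Normalization used AC90 stimulation (300 pM IL-6) and AC90 inhibition (125 nM pan-JAK inhibitor at 40 pM IL-6). The underlying signal is SIE-driven beta-lactamase in ME-180 cells after 5 h IL-6 exposure with compound.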

For experiment [6], the target named is Glucocorticoid receptor (Homo sapiens) (UniProt P04150). The experiment in a line: GR-GFP Redistribution (AID 450;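 active means compounds whose dose series gives a full or clear partial fitted curve of increased nuclear translocation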; further: potency means the concentration at half of the fitted maximal effect). As to conditions: U2OS GR-GFP nuclear translocation, laser cytometry, 2 h.
Chain of Glucocorticoid receptor (Homo sapiens) (P04150 whole entry, looked up): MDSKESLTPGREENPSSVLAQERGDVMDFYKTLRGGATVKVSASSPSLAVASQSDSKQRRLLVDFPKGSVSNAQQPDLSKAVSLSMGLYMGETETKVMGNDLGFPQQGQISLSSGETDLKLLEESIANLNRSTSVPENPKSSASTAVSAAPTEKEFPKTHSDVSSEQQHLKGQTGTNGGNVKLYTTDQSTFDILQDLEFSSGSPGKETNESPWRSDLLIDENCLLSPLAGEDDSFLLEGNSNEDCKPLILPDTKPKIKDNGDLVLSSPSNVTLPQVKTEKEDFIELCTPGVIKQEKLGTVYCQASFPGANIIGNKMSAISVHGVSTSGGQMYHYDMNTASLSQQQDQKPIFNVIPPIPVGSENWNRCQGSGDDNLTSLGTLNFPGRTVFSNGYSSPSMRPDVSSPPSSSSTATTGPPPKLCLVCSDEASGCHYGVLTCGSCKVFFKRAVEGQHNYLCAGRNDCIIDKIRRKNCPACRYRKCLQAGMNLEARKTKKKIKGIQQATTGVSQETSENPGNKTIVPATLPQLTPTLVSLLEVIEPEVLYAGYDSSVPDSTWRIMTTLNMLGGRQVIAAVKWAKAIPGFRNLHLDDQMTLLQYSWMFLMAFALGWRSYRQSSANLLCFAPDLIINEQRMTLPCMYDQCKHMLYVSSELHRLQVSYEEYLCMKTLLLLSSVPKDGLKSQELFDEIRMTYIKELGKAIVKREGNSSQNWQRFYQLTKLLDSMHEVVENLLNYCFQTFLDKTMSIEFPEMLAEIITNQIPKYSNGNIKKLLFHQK
The target is the same in experiment [7]. Nature of the experiment: GR-EFC Redistribution (AID 451; calls by dose curve; further: potency means the concentration at half of the fitted maximal effect). Conditions: CHO-K1 GR-EFC translocation, beta-gal luminescence, 2 h. Summed up:
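Translocation of GR-ED fusion to nuclear EA restores b-gal, read by luminescence after 1 h room-temperature detection. Engineered CHO-K1 biosensor cells, 1,000/well, exposed 2 h at 37 C to titrations up to 46 uM final.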

In experiment [8] the target is Mitogen-activated protein kinase 10 (Mus musculus) (UniProt Q61831). Nature of the experiment: JNK3 AlphaScreen Assay (AID 530).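 Further: kinase came from lysate of stimulated human HepG2 cells; signal reports phosphorylation of biotinylated GST-cJun 1-79 at Ser73 with 10 µM ATP; on the % scale 0 is the no-effect control and ±100 the full control effect.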 As to conditions: JNK3 lysate, c-Jun phosphorylation; series mostly up to 11.4 µM. Summed up: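 qHTS titrations with 15 min compound pre-incubation before adding ATP (10 uM final). Read-out: AlphaScreen of Ser73-phosphorylated biotin-GST-cJun using HepG2 lysate JNK3 activated by IL-1β and TNFα.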
For orientation: In Alpha technology, singlet oxygen from a donor bead excites a nearby acceptor bead.

Experiment [9] addresses 3',5'-cyclic-AMP phosphodiesterase 4B (Homo sapiens) (UniProt Q07343). Nature of the experiment: qHTS Assay for Inhibitors of PDE-IV (AID 607; active means well fitted activation curve with a large enough effect in the main read-out, with a control signal flat, not every such curve was filed as active; further: % of control where 0% means no effect). Conditions: HEK293 ACTOne CNG channel cells, membrane potential fluorescence; series mostly up to 22.9 µM. Summed up:
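HEK293 ACTOne cells with CNG channel (1000/well), endogenous PDE4; membrane potential dye, compounds up to 22.9 uM final. Fluorescence Ex 535/Em 590; RO 20-1724 (100 uM final) as reference.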
A general note: Quantitative high-throughput screening tests each substance at several concentrations.

The target of experiment [10] is Cytochrome P450 3A4 (Homo sapiens) (UniProt P08684). The experiment in a line: qHTS Assay for Activators of Cytochrome P450 3A4 (AID 885; active means well fitted curve in the direction sought with a large enough effect; an effect the other way counts as inactive or inconclusive; further: nearly all actives have a fitted effect of over 65% in size). As to conditions: recombinant CYP3A4, Luciferin-PPXE luminescence, 60 min; series mostly up to 11.4 µM. Summed up: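 Human CYP3A4 dealkylates Luciferin-PPXE to luciferin, which luciferase detection converts to light. Substrate was at its KM (25uM), buffer 200mM KPO4, reaction 60 min at RT.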
Chain of Cytochrome P450 3A4 (Homo sapiens) (P08684 whole entry, looked up): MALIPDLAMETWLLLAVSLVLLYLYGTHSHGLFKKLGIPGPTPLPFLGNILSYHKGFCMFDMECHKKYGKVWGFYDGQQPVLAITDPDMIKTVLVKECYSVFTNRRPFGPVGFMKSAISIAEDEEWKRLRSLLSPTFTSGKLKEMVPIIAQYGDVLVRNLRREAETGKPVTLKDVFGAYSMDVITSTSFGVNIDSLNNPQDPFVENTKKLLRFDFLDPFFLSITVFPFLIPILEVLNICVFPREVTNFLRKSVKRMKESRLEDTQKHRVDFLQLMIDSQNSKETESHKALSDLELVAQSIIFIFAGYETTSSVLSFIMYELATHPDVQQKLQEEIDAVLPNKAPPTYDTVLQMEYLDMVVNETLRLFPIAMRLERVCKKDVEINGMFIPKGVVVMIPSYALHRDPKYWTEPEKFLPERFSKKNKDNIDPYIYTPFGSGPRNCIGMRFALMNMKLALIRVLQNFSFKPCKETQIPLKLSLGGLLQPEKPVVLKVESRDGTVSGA

Experiment [11] concerns the target Cytochrome P450 2D6 (Homo sapiens) (UniProt P10635). Nature of the experiment: qHTS Assay for Inhibitors and Substrates of Cytochrome P450 2D6 (AID 891; active means well fitted curve in the direction sought with a large enough effect; an effect the other way counts as inactive or inconclusive; further: nearly all actives have a fitted effect of over 60% in size; further: potency means the concentration at half of the fitted maximal effect). Conditions: recombinant CYP2D6, luciferin-ME EGE luminescence; series mostly up to 11.4 µM. Summed up:
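Luminescent read-out of luciferin formed by 5 nM human CYP2D6 demethylating 30 uM Luciferin-ME EGE (Km level) over 60 min at room temperature after NADPH regeneration addition. Data normalized to full inhibition by 1.43 uM quinidine.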

Experiment [12] in a line: qHTS Assay for Identification of Small Molecule Agonists for Hypoxia Response Element Signaling Pathway (AID 914; active means well fitted activation curve with a large enough effect in the signal ratio, with a control signal flat, not every such curve was filed as active; the % refers to the signal ratio; further: % of control where 0% means no effect). Conditions: ME-180 (cervical carcinoma) HRE-bla reporter, beta-lactamase ratio, CoCl2, 17 h; activation: stronger effect = higher value. Summed up: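 AC50 values come from titration-series %Activity, taken as the 460/530nm ratio of CCF4 fluorescence (excitation 405nm). CellSensor HRE-bla ME-180 cells were treated 17 hours at 37 C with compound plus an EC50 level of CoCl2.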

Experiment [13] has as its target Cytochrome P450 2C19 (Homo sapiens) (UniProt P33261). The experiment in a line: qHTS Assay for Inhibitors and Substrates of Cytochrome P450 2C19 (AID 899; active means well fitted curve in the direction sought with a large enough effect; an effect the other way counts as inactive or inconclusive; further: potency means the concentration at half of the fitted maximal effect; nearly all actives have a fitted effect of over 60% in size). Conditions: recombinant CYP2C19, luciferin-H EGE luminescence; series mostly up to 11.4 µM. Summed up: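 Luminescence readout of luciferin formed from 10uM Luciferin-H EGE (KM level) by 5 nM CYP2C19 in 50mM KPO4. 60 min NADPH-driven reaction at 37C after 10 min compound preincubation; data scaled to 57uM ketoconazole inhibition.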

Chain of Cytochrome P450 1A2 (Homo sapiens) (P05177 whole entry, looked up): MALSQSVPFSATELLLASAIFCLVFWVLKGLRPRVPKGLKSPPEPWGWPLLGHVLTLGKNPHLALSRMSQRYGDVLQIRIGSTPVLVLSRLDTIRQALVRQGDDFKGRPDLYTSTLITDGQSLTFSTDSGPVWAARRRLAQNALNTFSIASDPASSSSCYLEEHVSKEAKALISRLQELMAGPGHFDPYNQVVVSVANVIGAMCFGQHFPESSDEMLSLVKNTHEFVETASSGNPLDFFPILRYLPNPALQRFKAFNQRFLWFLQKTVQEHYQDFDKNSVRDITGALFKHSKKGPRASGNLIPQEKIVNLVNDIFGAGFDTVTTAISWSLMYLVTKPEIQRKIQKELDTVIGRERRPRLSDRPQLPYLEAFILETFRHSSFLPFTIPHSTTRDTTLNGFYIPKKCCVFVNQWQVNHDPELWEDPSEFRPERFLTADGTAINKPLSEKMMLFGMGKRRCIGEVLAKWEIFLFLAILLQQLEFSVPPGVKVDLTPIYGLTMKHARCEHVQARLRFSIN
Chain of 3',5'-cyclic-AMP phosphodiesterase 4B (Homo sapiens) (Q07343 whole entry, looked up): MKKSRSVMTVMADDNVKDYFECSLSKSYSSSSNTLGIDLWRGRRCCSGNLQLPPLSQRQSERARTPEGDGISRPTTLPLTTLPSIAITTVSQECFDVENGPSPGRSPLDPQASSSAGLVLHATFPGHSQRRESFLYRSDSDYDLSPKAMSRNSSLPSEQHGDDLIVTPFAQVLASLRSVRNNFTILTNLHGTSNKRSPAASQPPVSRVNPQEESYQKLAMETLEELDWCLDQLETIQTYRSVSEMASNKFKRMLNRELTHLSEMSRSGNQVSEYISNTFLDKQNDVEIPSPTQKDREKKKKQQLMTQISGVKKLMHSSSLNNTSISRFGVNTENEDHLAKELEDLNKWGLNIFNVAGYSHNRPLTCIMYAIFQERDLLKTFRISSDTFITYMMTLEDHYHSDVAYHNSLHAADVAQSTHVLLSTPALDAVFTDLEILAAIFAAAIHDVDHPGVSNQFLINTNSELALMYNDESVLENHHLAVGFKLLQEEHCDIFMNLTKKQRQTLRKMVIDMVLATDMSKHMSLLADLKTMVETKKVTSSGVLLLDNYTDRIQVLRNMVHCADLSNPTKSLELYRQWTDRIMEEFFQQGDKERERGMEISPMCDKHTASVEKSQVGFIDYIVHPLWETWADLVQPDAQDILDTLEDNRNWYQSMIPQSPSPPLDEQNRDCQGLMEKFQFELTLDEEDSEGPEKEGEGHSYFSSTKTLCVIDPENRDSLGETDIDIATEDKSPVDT
Chain of Cytochrome P450 2D6 (Homo sapiens) (P10635 whole entry, looked up): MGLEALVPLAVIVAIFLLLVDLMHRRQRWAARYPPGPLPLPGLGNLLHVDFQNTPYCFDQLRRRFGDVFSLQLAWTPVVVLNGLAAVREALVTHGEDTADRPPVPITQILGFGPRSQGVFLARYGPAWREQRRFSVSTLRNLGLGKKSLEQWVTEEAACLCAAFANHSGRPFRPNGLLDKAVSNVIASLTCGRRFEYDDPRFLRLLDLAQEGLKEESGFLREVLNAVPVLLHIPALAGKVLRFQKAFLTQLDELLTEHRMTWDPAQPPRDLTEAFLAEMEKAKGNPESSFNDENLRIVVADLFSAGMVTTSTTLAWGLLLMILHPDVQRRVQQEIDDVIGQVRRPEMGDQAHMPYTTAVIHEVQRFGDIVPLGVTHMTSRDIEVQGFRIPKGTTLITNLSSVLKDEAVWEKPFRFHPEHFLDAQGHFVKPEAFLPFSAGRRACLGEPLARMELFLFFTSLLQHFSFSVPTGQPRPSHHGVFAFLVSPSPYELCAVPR
Chain of Cytochrome P450 2C19 (Homo sapiens) (P33261 whole entry, looked up): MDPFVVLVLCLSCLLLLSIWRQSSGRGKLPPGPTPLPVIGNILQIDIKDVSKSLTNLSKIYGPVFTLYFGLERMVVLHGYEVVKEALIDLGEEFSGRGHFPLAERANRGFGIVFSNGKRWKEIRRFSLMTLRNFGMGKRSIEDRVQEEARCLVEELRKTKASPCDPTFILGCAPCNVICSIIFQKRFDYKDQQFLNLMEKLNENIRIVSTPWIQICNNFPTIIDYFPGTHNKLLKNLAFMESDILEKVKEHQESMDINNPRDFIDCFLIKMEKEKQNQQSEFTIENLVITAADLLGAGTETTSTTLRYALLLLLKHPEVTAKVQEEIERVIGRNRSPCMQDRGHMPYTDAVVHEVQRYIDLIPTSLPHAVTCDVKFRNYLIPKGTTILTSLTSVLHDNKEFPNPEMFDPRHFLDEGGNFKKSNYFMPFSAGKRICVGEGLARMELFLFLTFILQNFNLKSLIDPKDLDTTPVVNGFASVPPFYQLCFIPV

With `CC1(CC(=O)O)O[C@H]2CCCCC[C@H]2O1` (some centres undefined) (tested in a mixture with another compound), the values for the Potency in experiment [1], in [6] and in [7] were above 11.4 µM, above 46 µM and above 9.22 µM, respectively. In addition, the activity change, negative = inhibition in [2] is 8.96%; in experiment [4], -4.93%. Also, the Potency entry in [3], in experiment [8], in experiment [9] and in experiment [10] was “inactive” throughout. In [5], the activity, negative = inhibition was 5.55%.
In the case of `O=C(O)c1nc2nc(Cl)c(Cl)nc2[nH]1`, the Potency in experiment [1] was above 11.4 µM; in experiment [6], above 46 µM; in experiment [7], above 9.22 µM. Further, the activity change, negative = inhibition in [2] was 0.697%; in [4], -0.0714%. Further, the Potency result in [3], in experiment [8], in experiment [9] and in experiment [10] was “inactive” throughout. The activity, negative = inhibition in experiment [5] was 2.39%.
Turning to `Cc1cc(C(C)(C)C)c(OCCCN2CCOCC2)c(C(C)(C)C)c1`, the Potency was above 11.4 µM in experiment [1], above 46 µM in [6], above 9.22 µM in experiment [7] and 2 µM (active) in experiment [11]. Besides, the activity change, negative = inhibition was 3.87% in [2], -17.7% [at 2.29 µM] in experiment [3] and -12.7% in experiment [4]. Moreover, the activity, negative = inhibition in experiment [5] was 0.456%. Further, the Potency entry in [8], in [9] and in experiment [10] was “inactive” in each case. Besides, the activation in experiment [12] is 1.57%.
As to `CCOC(=S)SCC(=O)O`, the Potency in [1] is above 11.4 µM; in experiment [6], above 46 µM; in [7] it was above 9.22 µM. Besides, the results for the activity change, negative = inhibition in experiment [2] and in [4] were 3.32% and 9.65%, respectively. Also, the Potency entry in experiment [3], in experiment [8], in experiment [9] and in experiment [11] was “inactive” throughout. For the same compound, in experiment [5], the activity, negative = inhibition is 16.6%.
For `O=C(O)NCC1CCCCC1` (tested in a mixture with another compound), the Potency in [1] is above 11.4 µM; in [6], above 46 µM; in [7], above 9.22 µM; in experiment [11], 3.98 µM (active). In addition, the activity change, negative = inhibition in [2] was 23.3%; in experiment [4], 22.8%. Besides, the Potency entry in [3], in experiment [8] and in experiment [9] was “inactive” in each case. In [5], the activity, negative = inhibition is -1.59%.
Consider `Cc1[nH]c2c(C)ccc(C)c2c1CC(=O)O`, for which the Potency in [1] is above 11.4 µM; in experiment [3], 3.16 µM (active); in experiment [6] it was above 46 µM; in experiment [7] it was above 9.22 µM; in experiment [13] it was 0.316 µM (active). Further, the figures for the activity change, negative = inhibition in [2] and in experiment [4] were -6.88% and 10.6%, respectively. The activity, negative = inhibition in experiment [5] is 9.85%. Besides, the Potency entry in experiment [8], in experiment [9] and in experiment [10] was “inactive” throughout.
Regarding `O=C1/C(=C/c2cccnc2)SC(=S)N1Cc1ccco1`, the Potency in [1] was above 11.4 µM; in experiment [3], 0.501 µM (active); in experiment [6], above 46 µM; in experiment [7], above 9.22 µM; in [13] it was 3.16 µM (active). The activity change, negative = inhibition is 0.116% in experiment [2] and -2.58% in experiment [4]. The activity, negative = inhibition in experiment [5] was -9.72%. The Potency result in experiment [8], in [9] and in [10] was “inactive” throughout.
